Our source for the Potency, viability and outcome values is PubChem BioAssay (NCATS).

What is called viability is a read-out of living cells in per cent, often relative to untreated cells.

A short description of experiment [1]: Quantitative High-Throughput drug screen in 47 multiple myeloma cell lines against the NCATS MIPE library collection: OCIMY7_PLB cell viability assay (AID 1918987). Also: nearly all actives have a fitted effect of over 65% in size. Also: potency is read from the fitted curve at half-maximal effect. The gist of the method: (§1)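 Cells were exposed to library compounds for 48 hours, after which ATP was measured by CellTiter-Glo. Signal was taken as median relative luminescence units.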
Experiment [2] in a line: Quantitative High-Throughput drug screen in 47 multiple myeloma cell lines against the NCATS MIPE library collection: SKMM1_PLB cell viability assay (AID 1919863). Also: nearly all actives have a fitted effect of over 35% in size. Also: potency is read from the fitted curve at half-maximal effect. As to viability: series mostly up to about 46 µM. To be noted: SKMM1 myeloma viability, CellTiter-Glo ATP, 48 h; viability: active compounds read low. The gist of the method: as §1
(Cellular ATP, detected with luciferase, serves as a proxy for viable cell number.)

A short description of experiment [3]: Quantitative High-Throughput drug screen in 47 multiple myeloma cell lines against the NCATS MIPE library collection: XG6_PLB cell viability assay (AID 1919865). Also: nearly all actives have a fitted effect of over 40% in size. Also: potency is read from the fitted curve at half-maximal effect. The gist of the method:
as §1

Experiment [4] can be described thus: Quantitative High-Throughput drug screen in 47 multiple myeloma cell lines against the NCATS MIPE library collection: XG1_PLB cell viability assay (AID 1919866). Also: nearly all actives have a fitted effect of over 35% in size. Also: potency is read from the fitted curve at half-maximal effect. In a few lines:
as §1

The nature of experiment [5]: Quantitative High-Throughput drug screen in 47 multiple myeloma cell lines against the NCATS MIPE library collection: VP6_DJ cell viability assay (AID 1919867). Also: nearly all actives have a fitted effect of over 40% in size. Also: potency is read from the fitted curve at half-maximal effect. The gist of the method:
as §1

The nature of experiment [6]: Quantitative High-Throughput drug screen in 47 multiple myeloma cell lines against the NCATS MIPE library collection: PCM6_Riken cell viability assay (AID 1919870). Also: nearly all actives have a fitted effect of over 30% in size. Also: potency is read from the fitted curve at half-maximal effect. The gist of the method:
as §1

A short description of experiment [7]: Quantitative High-Throughput drug screen in 47 multiple myeloma cell lines against the NCATS MIPE library collection: OPM1_PLB cell viability assay (AID 1918989). Also: nearly all actives have a fitted effect of over 40% in size. Also: potency is read from the fitted curve at half-maximal effect. In a few lines:
as §1

Experiment [8] can be described thus: Quantitative High-Throughput drug screen in 47 multiple myeloma cell lines against the NCATS MIPE library collection: RPMI8226_ATCC cell viability assay (AID 1919871). Also: nearly all actives have a fitted effect of over 30% in size. Also: potency is read from the fitted curve at half-maximal effect. In a few lines: as §1
The nature of experiment [9]: Quantitative High-Throughput drug screen in 47 multiple myeloma cell lines against the NCATS MIPE library collection: OPM2_DSMZ cell viability assay (AID 1919872). Also: nearly all actives have a fitted effect of over 30% in size. In a few lines:
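CellTiter-Glo luminescence (ATP) after 48 h compound exposure, 37C/5% CO2; 500 cells/well; MIPE 4.0 approved/investigational drugs pinned in; DMSO = 100%, media only = 0% viability.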

Experiment [10] can be described thus: Quantitative High-Throughput drug screen in 47 multiple myeloma cell lines against the NCATS MIPE library collection: KMS11_JCRBsus cell viability assay (AID 1919873). Also: nearly all actives have a fitted effect of over 50% in size. Also: potency is read from the fitted curve at half-maximal effect. The gist of the method: as §1
The nature of experiment [11]: Quantitative High-Throughput drug screen in 47 multiple myeloma cell lines against the NCATS MIPE library collection: KMS28BM_JCRB cell viability assay (AID 1919874). Also: nearly all actives have a fitted effect of over 35% in size. Also: potency is read from the fitted curve at half-maximal effect. The gist of the method: as §1
Experiment [12] is described as follows: Quantitative High-Throughput drug screen in 47 multiple myeloma cell lines against the NCATS MIPE library collection: U266_ATCC cell viability assay (AID 1919864). Also: nearly all actives have a fitted effect of over 35% in size. Also: potency is read from the fitted curve at half-maximal effect. In a few lines:
as §1

The nature of experiment [13]: Quantitative High-Throughput drug screen in 47 multiple myeloma cell lines against the NCATS MIPE library collection: UTMC2_PLB cell viability assay (AID 1919868). Also: nearly all actives have a fitted effect of over 55% in size. Also: potency is read from the fitted curve at half-maximal effect. The gist of the method: as §1
The nature of experiment [14]: Quantitative High-Throughput drug screen in 47 multiple myeloma cell lines against the NCATS MIPE library collection: PE2_PLB cell viability assay (AID 1919869). Also: nearly all actives have a fitted effect of over 35% in size. Also: potency is read from the fitted curve at half-maximal effect. In a few lines:
as §1

Experiment [15] is described as follows: Quantitative High-Throughput drug screen in 47 multiple myeloma cell lines against the NCATS MIPE library collection: OCIMY5_PLB cell viability assay (AID 1918988). Also: nearly all actives have a fitted effect of over 65% in size. Also: potency is read from the fitted curve at half-maximal effect. In a few lines:
as §1

Experiment [16] has as its target Cytochrome P450 3A4 (Homo sapiens) (UniProt P08684). Description: qHTS for inhibitors of CYP3A4 against the NCATS DSHEA and TCM libraries (AID 1919971). Also: potency is read from the fitted curve at half-maximal effect. To be noted: recombinant CYP3A4 enzyme activity, luminescence qHTS. The gist of the method: (§2)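 Each CYP isoform and its pro-luciferin substrate, at isoform-specific final concentrations, were preincubated 15 min at RT with substances. NADPH regeneration solution (1x) started a 30-45 min reaction, and P450-Glo luminescence was read.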
(In general: Quantitative high-throughput screening tests each substance at several concentrations.)

For experiment [17], the target named is Cytochrome P450 2D6 (Homo sapiens) (UniProt P10635). Description: qHTS for inhibitors of CYP2D6 against the NCATS DSHEA and TCM libraries (AID 1919972). Also: potency is read from the fitted curve at half-maximal effect. The conditions noted are these: CYP2D6 enzymatic inhibition, luminescence qHTS. In a few lines: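 CYP2D6 enzyme with pro-luciferin substrate in manufacturer buffer (typically 100 mM KPO4), preincubated 15 min RT with substances (most at 19.5 nM upward); NADPH regeneration system (1x) started 30–45 min RT reaction; P450-Glo luminescence read after 30 min; quinidine as intraplate control.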

Experiment [18] addresses Cytochrome P450 2C9 (Homo sapiens) (UniProt P11712). Description: qHTS for inhibitors of CYP2C9 against the NCATS DSHEA and TCM libraries (AID 1919973). Also: potency is read from the fitted curve at half-maximal effect. The conditions noted are these: recombinant CYP2C9 enzyme activity, luminescence. The gist of the method: as §2
Experiment [19] deals with Cytochrome P450 2C19 (Homo sapiens) (UniProt P33261). Description: qHTS for inhibitors of CYP2C19 against the NCATS DSHEA and TCM libraries (AID 1919974).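 Also: luminescence from luciferin released by CYP2C19 oxidation of a pro-luciferin substrate; potency is read from the fitted curve at half-maximal effect.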 To be noted: CYP2C19 enzyme inhibition, luminescence qHTS. In a few lines: as §2
The nature of experiment [20]: KB-3-1 P-gp reporter qHTS against the NCATS DSHEA and TCM libraries (AID 1919975). Also: 0% is about no effect. In a few lines: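 Cell viability qHTS: 500 KB-3-1 cells/well, substances in titration, ~72 h, 37C; luminescent CellTiter-Glo read.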

Records with an inconclusive call do not appear. Values without a mark were called inactive. Activity calls are given as the source filed them. Calls follow the shape of the dose curve; as a rule, active = well fitted curve in the direction sought with a large enough effect; inconclusive = small, poorly fitted or top-dose-only effect, or another doubt; inactive = no such curve, though single readings can be large; an effect the other way counts as inactive or inconclusive.

Chain of Cytochrome P450 2C19 (Homo sapiens) (P33261 whole entry, looked up): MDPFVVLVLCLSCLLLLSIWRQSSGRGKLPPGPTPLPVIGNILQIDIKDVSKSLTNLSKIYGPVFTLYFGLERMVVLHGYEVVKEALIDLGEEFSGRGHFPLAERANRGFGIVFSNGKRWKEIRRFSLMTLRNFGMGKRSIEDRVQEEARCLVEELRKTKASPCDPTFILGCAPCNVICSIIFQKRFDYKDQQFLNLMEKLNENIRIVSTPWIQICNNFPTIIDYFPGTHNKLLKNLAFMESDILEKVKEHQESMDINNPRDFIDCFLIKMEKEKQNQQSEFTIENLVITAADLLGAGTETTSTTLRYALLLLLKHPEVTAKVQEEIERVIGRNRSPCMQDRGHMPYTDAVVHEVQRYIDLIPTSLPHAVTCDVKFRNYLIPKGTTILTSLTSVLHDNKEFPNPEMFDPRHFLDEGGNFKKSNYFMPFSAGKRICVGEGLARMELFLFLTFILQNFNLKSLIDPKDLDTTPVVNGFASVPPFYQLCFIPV
Chain of Cytochrome P450 2C9 (Homo sapiens) (P11712 whole entry, looked up): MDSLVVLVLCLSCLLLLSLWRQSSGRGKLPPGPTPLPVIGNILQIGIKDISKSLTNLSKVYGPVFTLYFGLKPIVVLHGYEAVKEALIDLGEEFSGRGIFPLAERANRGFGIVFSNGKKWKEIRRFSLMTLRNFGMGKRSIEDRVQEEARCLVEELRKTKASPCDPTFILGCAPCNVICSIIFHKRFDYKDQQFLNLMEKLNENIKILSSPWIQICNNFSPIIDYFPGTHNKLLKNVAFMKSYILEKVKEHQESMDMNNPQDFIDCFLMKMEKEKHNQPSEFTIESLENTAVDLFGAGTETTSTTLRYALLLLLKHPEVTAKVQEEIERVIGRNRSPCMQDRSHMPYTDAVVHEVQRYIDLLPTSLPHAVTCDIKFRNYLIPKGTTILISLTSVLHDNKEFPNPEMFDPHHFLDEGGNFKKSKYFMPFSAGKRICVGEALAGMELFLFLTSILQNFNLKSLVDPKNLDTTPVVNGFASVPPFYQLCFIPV
Chain of Cytochrome P450 3A4 (Homo sapiens) (P08684 whole entry, looked up, canonical isoform): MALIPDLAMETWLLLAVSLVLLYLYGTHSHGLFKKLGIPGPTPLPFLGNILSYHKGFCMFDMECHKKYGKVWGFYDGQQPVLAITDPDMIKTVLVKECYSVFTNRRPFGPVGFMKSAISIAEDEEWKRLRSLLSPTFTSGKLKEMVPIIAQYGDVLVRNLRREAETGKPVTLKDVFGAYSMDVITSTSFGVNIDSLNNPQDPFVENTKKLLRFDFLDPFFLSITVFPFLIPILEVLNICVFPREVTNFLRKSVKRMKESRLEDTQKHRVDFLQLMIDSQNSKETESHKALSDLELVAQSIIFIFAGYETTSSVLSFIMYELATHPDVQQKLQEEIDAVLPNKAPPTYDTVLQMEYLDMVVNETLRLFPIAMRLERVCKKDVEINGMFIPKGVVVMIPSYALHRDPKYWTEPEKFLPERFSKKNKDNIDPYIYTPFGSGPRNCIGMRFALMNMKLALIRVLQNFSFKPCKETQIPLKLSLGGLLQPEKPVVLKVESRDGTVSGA
Chain of Cytochrome P450 2D6 (Homo sapiens) (P10635 whole entry, looked up): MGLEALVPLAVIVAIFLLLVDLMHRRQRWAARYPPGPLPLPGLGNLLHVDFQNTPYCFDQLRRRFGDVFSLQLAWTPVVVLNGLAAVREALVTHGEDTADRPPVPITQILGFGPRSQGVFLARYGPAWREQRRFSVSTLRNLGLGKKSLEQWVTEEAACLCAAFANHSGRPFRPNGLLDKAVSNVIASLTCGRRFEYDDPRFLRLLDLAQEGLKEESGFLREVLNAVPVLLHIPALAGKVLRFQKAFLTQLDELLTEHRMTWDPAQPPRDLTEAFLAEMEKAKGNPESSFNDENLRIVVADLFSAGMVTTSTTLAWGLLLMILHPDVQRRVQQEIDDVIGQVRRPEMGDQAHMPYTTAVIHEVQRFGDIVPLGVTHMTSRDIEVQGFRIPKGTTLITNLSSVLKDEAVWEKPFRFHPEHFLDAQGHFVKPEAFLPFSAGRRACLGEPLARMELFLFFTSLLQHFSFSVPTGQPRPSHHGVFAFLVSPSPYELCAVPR

Take `Clc1ccc(C(Cn2ccnc2)OCc2c(Cl)cccc2Cl)c(Cl)c1` (stereo unspecified): the Potency in [1] is 29.6 µM (active); in experiment [2] it was 26.4 µM (active); in [3], 26.4 µM (active); in [4], 20.9 µM (active); in experiment [5], 16.6 µM (active); in [6], 14.8 µM (active).
Turning to `Nc1ncn([C@H]2C[C@H](O)[C@@H](CO)O2)c(=O)n1`, the Potency in experiment [1] is 0.187 µM (active); in [7] it was 8.33 µM (active); in experiment [2], 5.9 µM (active); in experiment [3], 0.833 µM (active); in experiment [4] it was 0.264 µM (active); in experiment [10], 0.59 µM (active). Moreover, the Potency entry in experiment [5], in experiment [8], in experiment [9] and in experiment [11] was “inactive” throughout.
Turning to `Cc1cc(Cl)ccc1OCCCC(=O)NO`, the Potency in [1] is 0.59 µM (active); in experiment [7], 20.9 µM (active); in experiment [12], 14.8 µM (active); in [3], 1.05 µM (active); in experiment [4], 1.05 µM (active); in experiment [5] it was 3.72 µM (active). Moreover, the figures for the Potency in [13], in [14] and in [6] were 9.35 µM (active), 7.43 µM (active) and 2.35 µM (active), respectively. The Potency entry in [8] and in experiment [9] was “inactive” throughout.
Take `Cc1ccc(S(=O)(=O)NC(=O)NN2CC3CCCC3C2)cc1` (stereo unspecified): the Potency is 20.9 µM (active) in experiment [1]; 20.9 µM (active) in experiment [7]; 20.9 µM (active) in experiment [12]; 20.9 µM (active) in [3]; 23.5 µM (active) in experiment [4]; 23.5 µM (active) in [5]. In addition, the Potency in experiment [6] was 20.9 µM (active); in experiment [8] it was 23.5 µM (active); in [10], 16.6 µM (active); in [11] it was 18.7 µM (active).
As to `O=C(NC(Cc1cc(=O)[nH]c2ccccc12)C(=O)O)c1ccc(Cl)cc1` (stereo unspecified), the Potency in [15] is 14.8 µM (active); in experiment [3], 26.4 µM (active); in [4], 23.5 µM (active). Also, the Potency result in experiment [7], in experiment [14], in [9], in experiment [10] and in [11] was “inactive” each time. The viability in [2] was 118%.
For the compound `CCCCCCCCOc1ccccc1C(=O)Nc1ccc(C(=O)OCC[N+](C)(CC)CC)cc1`, the Potency in experiment [15] is 20.9 µM (active); in [7] it was 18.7 µM (active); in experiment [2] it was 26.4 µM (active); in experiment [12], 20.9 µM (active); in experiment [3], 16.6 µM (active); in experiment [4], 16.6 µM (active). Further, the Potency in experiment [14] was 16.6 µM (active); in experiment [6], 16.6 µM (active); in experiment [10], 18.7 µM (active).
For the compound `CC(C)c1ccc2c(c1)c(SC(C)(C)C)c(CC(C)(C)C(=O)O)n2Cc1ccc(Cl)cc1`, the Potency in [1] is 14.8 µM (active); in experiment [12], 20.9 µM (active); in [4], 23.5 µM (active). For the same compound, the Potency entry in experiment [7] and in experiment [9] was “inactive” each time.
Take `Cc1cc(O)c2c(c1)C(=O)c1cc(O)cc(O)c1C2=O`: the Potency entry in experiment [1], in [4], in experiment [5], in experiment [13], in experiment [9] and in [10] was “inactive” in each case. Also, in experiment [11], the Potency result was “inactive”. Further, the Potency in experiment [2] is 20.9 µM (active); in [8], 23.5 µM (active); in experiment [16], 10 µM (active); in experiment [17], 22.4 µM (active); in experiment [18], 8.91 µM (active); in [19], 22.4 µM (active). In addition, in [20], the compound was called inactive.
`O=C(O)c1cccnc1Nc1cccc(C(F)(F)F)c1`: the Potency result in [1], in experiment [7], in [3], in experiment [4], in experiment [6] and in experiment [8] was “inactive” throughout. For the same compound, the Potency result in [9], in [10] and in experiment [11] was “inactive” in each case. The viability in experiment [2] was 127%. Further, in experiment [5], the Potency was 3.32 µM (active).
For `O=C(O)c1cc(=O)c2c(OCC(O)COc3cccc4oc(C(=O)O)cc(=O)c34)cccc2o1`, the Potency result in experiment [1], in [3], in experiment [4], in [14], in experiment [6] and in experiment [9] was “inactive” throughout. In addition, the Potency entry in experiment [10] and in [11] was “inactive” each time. For the same compound, the viability in experiment [2] was 125%. Also, in experiment [5], the Potency is 5.26 µM (active).
Take `O=P(O)(O)C(O)(Cn1ccnc1)P(=O)(O)O`: the Potency entry in [15], in experiment [7], in experiment [3], in experiment [14], in experiment [6] and in experiment [8] was “inactive” in each case. Besides, the Potency entry in experiment [9], in [10] and in experiment [11] was “inactive” each time. For the same compound, the viability in [2] is 138%. For the same compound, in experiment [5], the Potency is 6.45 µM (active).
`CC(C)c1ccc2oc3nc(N)c(C(=O)O)cc3c(=O)c2c1`: the Potency in [1] was 18.7 µM (active). Further, the Potency result in experiment [3], in experiment [4], in experiment [14], in experiment [6], in experiment [8] and in [10] was “inactive” throughout. In addition, the Potency entry in [11] was “inactive”.
For `CCOC(=O)c1c(C)n(C)c2ccc(O)cc12`, the results for the Potency in experiment [15] and in experiment [4] were 3.72 µM (active) and 6.62 µM (active), respectively. Besides, the Potency result in experiment [7], in [3], in experiment [14], in experiment [8], in [9] and in experiment [10] was “inactive” throughout. Further, the viability in experiment [2] was 121%.
For the compound `CC(=O)N1CCN(c2ccc(OC[C@H]3CO[C@](Cn4ccnc4)(c4ccc(Cl)cc4Cl)O3)cc2)CC1`, in [13], the Potency result is “inactive”.
On to `C[Se]CCC(N)C(=O)O` (stereo unspecified), for which the Potency entry in experiment [7], in experiment [12], in experiment [4], in experiment [14], in experiment [8] and in experiment [9] was “inactive” in each case. Further, the Potency entry in [10] is “inactive”.
For the compound `COCCCOc1ccnc(CS(=O)c2nc3ccccc3[nH]2)c1C` (stereo unspecified), the Potency entry in experiment [7], in [12], in experiment [4], in [14], in experiment [6] and in experiment [8] was “inactive” in each case. Also, the Potency result in experiment [9], in experiment [10] and in experiment [11] was “inactive” throughout. Also, the results for the Potency in experiment [3] and in experiment [5] were 10.5 µM (active) and 4.69 µM (active), respectively.
For the compound `Cc1nc(-c2ccc(OCC(C)C)c(C#N)c2)sc1C(=O)O`, the Potency entry in experiment [7], in experiment [12], in [14], in [6], in [8] and in [9] was “inactive” each time. Besides, the Potency result in experiment [10] and in experiment [11] was “inactive” in each case. Moreover, in experiment [2], the viability was 114%.
